Screening data: PubChem BioAssay, Sanford-Burnham Center for Chemical Genomics
HIF-2a block: HIF-2a inhibition | 786-0 RCC cells HIF-2a reporter, luciferase luminescence, overnight | actives 0.72% (n = 360,000) | AID 624352 | inhibition, % at 18.8 µM;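 active = inhibition of the luminescence signal of 40% or more relative to plate controls, in a single-dose primary screen at 18.75 µM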
Peg3 promoter: reduces Peg3 promoter-driven luciferase expression in HeLa. HeLa PEG-Prom luciferase reporter, luminescence, overnight. inhibition, % at 20 µM. actives 1.7% (n = 360,000);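 active = inhibition of at least 50% at 20 µM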
CF NFkB block: cystic fibrosis NF-kB activation inhibition. KKLEB NF-kB-GFP reporter, PAF-induced, GFP fluorescence overnight. inhibition, % at 5 µM. actives 0.86% (n = 360,000);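 active = at least 50% inhibition at 5 µM, scaled per plate between neutral and stimulator controls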;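 note: PAF is a Pseudomonas aeruginosa culture filtrate used as stimulus; plate controls were PAF-stimulated DMSO wells for no effect and unstimulated DMSO wells for full effect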
TROY signal inh: TROY signaling inhibition. Q293 LMP1-TROYcd NF-kB luciferase reporter, 4 h. inhibition, % at 10 µM. actives 0.98% (n = 360,000);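 active = compounds whose plate-normalised and pattern-corrected inhibition of the luciferase reporter signal at the single screening dose is 50% or more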
KKLEB tox: reduces viability of KKLEB cystic fibrosis airway cells | KKLEB CF airway cells viability, ATPlite luminescence, overnight; stronger effect = lower value; cells stimulated with P. aeruginosa culture filtrate | activity change (cytotoxicity), % at 5 µM | actives 0.36% (n = 360,000);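 active = corrected activity change at or below -50% at 5 µM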
TWEAK-Fn14 inh: blocks TWEAK-Fn14 interaction in a reporter cell assay. inhibition, % at 10 µM. actives 2% (n = 360,000). TWEAK-stimulated Fn14 reporter cells, luciferase luminescence, 8 h; in the data active = inhibition above about 50%
Mdm2-MdmX confirm: Mdm2/MdmX (human) interaction inhibition, confirmed. shares compounds with HIF-2a block. SaOS-2 split-luciferase Mdm2/MdmX complementation, luminescence. inhibition, % at 8 µM. actives 99% (n = 740);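 active = mean inhibition of the luminescence signal across two replicates at or above 26 percent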
Target sequence (O15151 whole entry, looked up): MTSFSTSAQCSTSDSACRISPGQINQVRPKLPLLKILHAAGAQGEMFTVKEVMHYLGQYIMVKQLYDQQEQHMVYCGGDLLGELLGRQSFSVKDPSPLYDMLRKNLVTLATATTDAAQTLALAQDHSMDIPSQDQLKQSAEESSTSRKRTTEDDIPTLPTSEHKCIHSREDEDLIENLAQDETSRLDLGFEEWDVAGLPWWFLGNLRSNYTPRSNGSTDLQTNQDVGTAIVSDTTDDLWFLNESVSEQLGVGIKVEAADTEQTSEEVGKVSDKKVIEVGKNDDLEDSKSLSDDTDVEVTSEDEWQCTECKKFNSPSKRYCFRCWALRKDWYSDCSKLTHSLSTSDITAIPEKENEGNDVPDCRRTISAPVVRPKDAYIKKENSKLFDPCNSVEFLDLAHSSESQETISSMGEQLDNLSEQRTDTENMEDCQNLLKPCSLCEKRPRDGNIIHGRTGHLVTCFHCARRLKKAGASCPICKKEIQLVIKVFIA
Target sequence (Q00987 whole entry, looked up): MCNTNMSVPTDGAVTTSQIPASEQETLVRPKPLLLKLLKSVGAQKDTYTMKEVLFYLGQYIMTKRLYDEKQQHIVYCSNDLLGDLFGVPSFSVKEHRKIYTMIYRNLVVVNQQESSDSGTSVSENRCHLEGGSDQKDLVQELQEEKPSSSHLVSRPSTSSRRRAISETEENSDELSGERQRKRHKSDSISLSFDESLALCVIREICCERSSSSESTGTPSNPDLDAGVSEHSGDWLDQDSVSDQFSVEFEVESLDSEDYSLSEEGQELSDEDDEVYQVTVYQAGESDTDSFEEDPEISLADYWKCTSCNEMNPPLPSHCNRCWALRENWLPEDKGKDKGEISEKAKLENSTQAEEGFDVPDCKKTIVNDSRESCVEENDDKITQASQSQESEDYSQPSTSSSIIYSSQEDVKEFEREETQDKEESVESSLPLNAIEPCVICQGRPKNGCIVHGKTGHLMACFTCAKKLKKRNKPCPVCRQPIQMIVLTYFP
HIF-2a inh conf: HIF-2a inhibition, single concentration confirmation; shares compounds with HIF-2a block; 786-0 RCC cells, HIF-2a luciferase reporter luminescence, overnight; inhibition, % at 18.8 µM; actives 56% (n = 1,800); AID 651580;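 active = mean inhibition across four replicates of at least 40 percent at the single tested concentration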
HIF-1a cs: inhibits HIF-1a reporter, a counter-screen for HIF-2a inhibitors; shares compounds with HIF-2a block; MiaPaCa-2 HIF-1a luciferase reporter, desferoxamine, overnight; inhibition, % at 18.8 µM; actives 72% (n = 1,800); AID 651589;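 active = mean inhibition of the reporter signal across four replicates at the single tested dose of 50% or more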
Numbers without * were called inactive; / = no result shown. Hits are enriched below; roughly 4% of the tested compounds scored in any of these assays.

SMILES | HIF-2a block | Peg3 promoter | CF NFkB block | TROY signal inh | KKLEB tox | TWEAK-Fn14 inh | HIF-2a inh conf | HIF-1a cs | others
Cc1c(CCC(=O)N2CCC(C(=O)O)(c3ccccc3)CC2)c(=O)oc2cc3oc4c(c3cc12)CCCC4 | 63* | -61 | 11 | 5 | 4 | 87* | 78* | 43
C#CC(=O)N(c1cccc(OC)c1)C(C(=O)NC1CCCC1)c1cccs1 (configuration not stated) | 93* | 106* | 94* | 28 | -97* | 55* | 99* | 104* | Mdm2-MdmX confirm=103*
CC(C)Nc1nc(Nc2ccc(C#N)cc2)c2sccc2n1 | 8 | 29 | 22 | 0 | -17 | 30 | / | /
O=c1n(Cc2ccccc2)c(O)c2n1Cc1ccccc1N=C2c1ccc(C(F)(F)F)cc1 | 17 | 28 | -10 | 12 | -25 | 13 | / | /
NC(N)=Nc1nc(-c2ccccc2)c2cc(F)ccc2n1 | 40* | 88* | -108 | 5 | 16 | -20 | 16 | 79*
Cn1nnnc1Sc1ncnc2scc(-c3cccc(C(F)(F)F)c3)c12 | 84* | 95* | 71* | 58* | -52* | 90* | 91* | 99* | Mdm2-MdmX confirm=103*
CC(=NNC(=S)Nc1ccccc1)c1ccccn1 | 71* | 12 | 31 | -38 | -7 | -68 | -80 | -330
Cn1nnnc1Sc1ncnc2scc(-c3ccccc3C(F)(F)F)c12 | 51* | 18 | 22 | 9 | -18 | 28 | 46* | 59*
COc1ccc([N+](=O)[O-])cc1N(CC(=O)NCCSc1ccc(C)cc1)S(C)(=O)=O | 7 | 7 | 6 | -2 | 2 | -1 | / | /
COc1ccc([C@H]2C[C@H](O)[C@@H](n3cc(COC(=O)c4ccccc4)nn3)CN2C(=O)C2CCCCC2)cc1 | 8 | 8 | -2 | 8 | 8 | 1 | / | /
CC1C/C(=C/c2ccccn2)C(=O)/C(=C/c2ccccn2)C1 (configuration not stated) | 94* | 100* | 86* | 3 | -62* | 64* | / | / | Mdm2-MdmX confirm=103*
COc1ncccc1C(=O)N1CCCC(C(=O)Nc2cccc(-c3ccc(F)cc3)c2)C1 (configuration not stated) | -20 | -6 | 18 | 14 | -7 | 1 | / | /
COc1ccc(S(=O)(=O)NCC(c2ccc(C)cc2)N2CCN(C)CC2)cc1 (configuration not stated) | -4 | -14 | 7 | 2 | 5 | 1 | / | /
Cn1nc(C2CC2)cc1NC(=O)C1(C)CCN1C(=O)c1ccccc1CCc1ccccc1 (configuration not stated) | 0 | 5 | 15 | -1 | 1 | -16 | / | /
O=C(O)c1cc(S(=O)(=O)N2CCN(S(=O)(=O)c3ccc4ccccc4c3)CC2)ccc1Br | 4 | 5 | -37 | -7 | 8 | 23 | / | /
Cc1c(CC(=O)NCCCC(=O)O)c(=O)oc2cc3c(cc12)CCC(C)(C)O3 | 61* | 25 | 10 | 39 | -6 | 81* | 81* | 86*
CCn1c(=O)c([N+](=O)[O-])c(Cl)c2ccccc21 | 92* | 108* | 67* | 14 | -2 | 21 | 94* | 106* | Mdm2-MdmX confirm=103*
O=C(c1cccs1)N1CCN=C1SCc1ccc(F)cc1 | 52* | -2 | -8 | 73* | 1 | 7 | -32 | 18
C=C1C(=O)[C@@]23[C@H](O)C[C@@H]4C(C)(C)CC[C@H](O)[C@@]4(C)[C@@H]2CC[C@@H]1[C@H]3O | 91* | 102* | 95* | 28 | -32 | 95* | 94* | 107*
NS(=O)(=O)c1ccc(Sc2nc3ccccc3s2)c([N+](=O)[O-])c1 | 16 | 37 | 82* | 17 | -53* | 84* | / | / | Mdm2-MdmX confirm=97*
FC(F)(F)c1ccccc1Cc1c(-c2ccco2)nc2ccc(Cl)cn12 | 37* | 10 | 27 | 13 | -18 | 6 | 1 | 64*
CC(C)(C)C1C/C(=C/c2ccccn2)C(=O)/C(=C/c2ccccn2)C1 (configuration not stated) | 96* | 102* | 89* | 1 | -53* | -30 | / | / | Mdm2-MdmX confirm=103*
Cn1nnnc1Sc1ncnc2scc(-c3cc4ccccc4o3)c12 | 97* | 100* | 83* | 76* | -86* | 103* | 96* | 107* | Mdm2-MdmX confirm=103*
Cc1sc2ncnc(N3CCC(C(=O)N(C)CC(=O)Nc4ccccc4Cl)CC3)c2c1C | 22 | 49 | 46 | 25 | -3 | 32 | / | /
CCC(=O)[C@@H](C)[C@@H](OC(C)=O)[C@H](C)C[C@@H](C)[C@H]1OC(=O)C[C@@]2(O)CC=C(C)C(O2)C(C)=CCCC[C@H](O[C@H]2C[C@@H](OC(N)=O)[C@H](OC(C)=O)[C@@H](C)O2)C=C[C@H](C)C[C@H]1C | 3 | / | / | 7 | / | -51 | / | /
SMILES | HIF-2a block | Peg3 promoter | CF NFkB block | TROY signal inh | KKLEB tox | TWEAK-Fn14 inh | HIF-2a inh conf | HIF-1a cs | others
COc1ccc(-c2noc(CNS(=O)(=O)c3ccc(NC(C)=O)cc3)n2)cc1 | -11 | -11 | -14 | -9 | -7 | 7 | / | /
CC(=O)Nc1ccc(S(=O)(=O)N[C@@H](C)C(=O)N2CCN(c3ccccn3)CC2)cc1 | -1 | -5 | -6 | -11 | -4 | -1 | / | /
OC(c1ccc(F)c(F)c1)c1nc(-c2cccc3cccnc23)cs1 (configuration not stated) | -103 | -60 | -17 | -17 | -3 | -32 | / | /
O=C1C2C(c3ccccc3)CC=CC2[C@H](c2cccc([N+](=O)[O-])c2)N1Cc1ccccc1 (some centres not stated) | 4 | 13 | 10 | 15 | -10 | 7 | / | /
C=C(C(=O)c1ccccc1)C(C(=C)C(=O)c1ccccc1)c1ccc(OC)cc1 | 61* | 105* | 36 | 6 | -19 | 93* | 59* | 103* | Mdm2-MdmX confirm=103*
Cc1ccc(CS(=O)(=O)c2ncc(Cl)c(C(=O)Nc3ccc(OC(F)F)cc3)n2)cc1 | 93* | 106* | 94* | 79* | -100* | 83* | / | / | Mdm2-MdmX confirm=103*
COCCNC(=O)c1ccc(Cl)c(S(=O)(=O)Nc2cccc(C)c2C)c1 | 8 | 10 | -23 | 0 | 9 | 11 | / | /
O=C1/C(=C/c2ccccc2[N+](=O)[O-])COc2ccccc21 | 61* | 106* | 86* | 33 | -71* | 94* | -104 | 103*
Cc1ccc(N(CC(=O)NCCc2ccc(Cl)cc2)S(=O)(=O)c2c(C)noc2C)cc1 | 16 | 18 | 7 | 7 | -8 | -9 | / | /
Cc1ccc(S(=O)(=O)N(C)c2ccccc2C(=O)N2CCOCC2)cc1 | 2 | 16 | -23 | -20 | 15 | 38 | / | /
FC(F)(F)c1ccccc1Cc1c(-c2ccccc2)nc2ccc(Cl)cn12 | -158 | -70 | 7 | -18 | -14 | -18 | / | /
O=C(O)c1c(NC(=O)N2CCOCC2)sc2c1CCCC2 | 55* | -28 | -8 | 2 | -16 | 9 | -12 | 1
